Assay results from the supplement of paper PMC10849652.
Targets with a hit are over-represented here; the source holds about 8,800 in all. About 0.5% of all pairs of compound and target were hits.

Legend:
Experiment in all cases: log2 fold change, soluble protein after heating vs DMSO (PISA); higher = thermal stabilisation; K562 lysate, 10 uM; active = over 0.2 and 3.5 SD of the protein, either way, in both replicates (recomputed)
nilotinib = compound: Cc1cn(-c2cc(NC(=O)c3ccc(C)c(Nc4nccc(-c5cccnc5)n4)c3)cc(C(F)(F)F)c2)cn1 [nilotinib]
In short: (§1)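 Pellets of K562 cells were dounce-homogenised in PBS pH 7.4 with 1 mM MgCl2, and the crude extract was held at 1 mg/mL protein for a 30 min treatment with 10 μM compound. Aliquots were heated for 3 min over 48°C-58°C and pooled before NP-40 was added to 0.5% at 4°C. The supernatant from 21,000xg for 90 min was quantified by TMTpro 16plex LC-MS/MS with channel sums equalised. Values are reported from duplicates as log-two fold change in thermal stability relative to solvent controls.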

[1] = compound: Cc1nc(Nc2n[nH]c3c2CN(C(=O)N[C@H](CN(C)C)c2ccccc2)C3(C)C)c2sccc2n1
In short: as §1

dasatinib = compound: Cc1nc(Nc2ncc(C(=O)Nc3c(C)cccc3Cl)s2)cc(N2CCN(CCO)CC2)n1 [dasatinib]
In short: as §1

[2] = compound: Cc1ncc(-c2ccnc(Nc3ccc(S(C)(=O)=O)cc3)n2)n1C(C)C
In short: as §1

[3] = compound: Cn1cc(-c2ccc3c(c2)CCN3C(=O)Cc2cccc(C(F)(F)F)c2)c2c(N)ncnc21
In short: as §1

quisinostat = compound: Cn1cc(CNCC2CCN(c3ncc(C(=O)NO)cn3)CC2)c2ccccc21 [quisinostat]
In short: as §1

tipifarnib = compound: Cn1cncc1[C@@](N)(c1ccc(Cl)cc1)c1ccc2c(c1)c(-c1cccc(Cl)c1)cc(=O)n2C [tipifarnib]
In short: as §1

[4] = compound: NC(=O)Nc1cc(-c2cccc(F)c2)sc1C(=O)N[C@H]1CCCNC1
In short: as §1

[5] = compound: NC(=O)c1cnc(N[C@@H]2CCCC[C@@H]2N)nc1Nc1cccc(-n2nccn2)c1
In short: as §1

[6] = compound: NC1(c2ccc(-c3nc4ccn5c(=O)[nH]nc5c4cc3-c3ccccc3)cc2)CCC1
In short: as §1

Measured: log2 fold change

TMPO (UniProt P42167)
inactive: nilotinib -0.033 | [1] -0.003 | dasatinib 0.008 | [2] -0.042 | [3] -0.016 | quisinostat 0.061 | tipifarnib -0.034 | [4] 0.009 | [5] -0.011 | [6] 0.007

TMPO (UniProt P42166)
Sequence of UniProt P42166 (P42166 whole entry, looked up): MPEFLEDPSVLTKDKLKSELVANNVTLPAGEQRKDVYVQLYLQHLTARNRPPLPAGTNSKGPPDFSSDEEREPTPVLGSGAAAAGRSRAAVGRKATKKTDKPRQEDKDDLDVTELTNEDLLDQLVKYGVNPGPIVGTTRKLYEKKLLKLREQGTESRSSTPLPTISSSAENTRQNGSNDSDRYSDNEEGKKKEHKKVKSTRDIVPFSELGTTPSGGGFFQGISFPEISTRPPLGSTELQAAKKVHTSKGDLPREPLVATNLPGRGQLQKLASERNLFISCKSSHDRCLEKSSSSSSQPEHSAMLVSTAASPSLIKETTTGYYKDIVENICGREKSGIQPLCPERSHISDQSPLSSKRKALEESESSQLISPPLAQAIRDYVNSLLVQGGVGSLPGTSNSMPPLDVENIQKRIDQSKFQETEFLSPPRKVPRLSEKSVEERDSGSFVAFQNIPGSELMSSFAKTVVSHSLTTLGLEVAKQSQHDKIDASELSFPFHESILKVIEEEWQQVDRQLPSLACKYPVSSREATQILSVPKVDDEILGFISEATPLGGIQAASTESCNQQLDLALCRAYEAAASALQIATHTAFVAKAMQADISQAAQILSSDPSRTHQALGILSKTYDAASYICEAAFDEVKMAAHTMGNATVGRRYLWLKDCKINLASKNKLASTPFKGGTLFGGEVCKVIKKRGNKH
inactive: nilotinib 0.05 | [1] -0.178 | dasatinib -0.069 | [2] -0.036 | [3] 0.029 | quisinostat -0.041 | tipifarnib -0.018 | [4] 0.035 | [5] 0.031 | [6] -0.006

TOPBP1 (UniProt Q92547)
Sequence of UniProt Q92547 (Q92547 whole entry, looked up): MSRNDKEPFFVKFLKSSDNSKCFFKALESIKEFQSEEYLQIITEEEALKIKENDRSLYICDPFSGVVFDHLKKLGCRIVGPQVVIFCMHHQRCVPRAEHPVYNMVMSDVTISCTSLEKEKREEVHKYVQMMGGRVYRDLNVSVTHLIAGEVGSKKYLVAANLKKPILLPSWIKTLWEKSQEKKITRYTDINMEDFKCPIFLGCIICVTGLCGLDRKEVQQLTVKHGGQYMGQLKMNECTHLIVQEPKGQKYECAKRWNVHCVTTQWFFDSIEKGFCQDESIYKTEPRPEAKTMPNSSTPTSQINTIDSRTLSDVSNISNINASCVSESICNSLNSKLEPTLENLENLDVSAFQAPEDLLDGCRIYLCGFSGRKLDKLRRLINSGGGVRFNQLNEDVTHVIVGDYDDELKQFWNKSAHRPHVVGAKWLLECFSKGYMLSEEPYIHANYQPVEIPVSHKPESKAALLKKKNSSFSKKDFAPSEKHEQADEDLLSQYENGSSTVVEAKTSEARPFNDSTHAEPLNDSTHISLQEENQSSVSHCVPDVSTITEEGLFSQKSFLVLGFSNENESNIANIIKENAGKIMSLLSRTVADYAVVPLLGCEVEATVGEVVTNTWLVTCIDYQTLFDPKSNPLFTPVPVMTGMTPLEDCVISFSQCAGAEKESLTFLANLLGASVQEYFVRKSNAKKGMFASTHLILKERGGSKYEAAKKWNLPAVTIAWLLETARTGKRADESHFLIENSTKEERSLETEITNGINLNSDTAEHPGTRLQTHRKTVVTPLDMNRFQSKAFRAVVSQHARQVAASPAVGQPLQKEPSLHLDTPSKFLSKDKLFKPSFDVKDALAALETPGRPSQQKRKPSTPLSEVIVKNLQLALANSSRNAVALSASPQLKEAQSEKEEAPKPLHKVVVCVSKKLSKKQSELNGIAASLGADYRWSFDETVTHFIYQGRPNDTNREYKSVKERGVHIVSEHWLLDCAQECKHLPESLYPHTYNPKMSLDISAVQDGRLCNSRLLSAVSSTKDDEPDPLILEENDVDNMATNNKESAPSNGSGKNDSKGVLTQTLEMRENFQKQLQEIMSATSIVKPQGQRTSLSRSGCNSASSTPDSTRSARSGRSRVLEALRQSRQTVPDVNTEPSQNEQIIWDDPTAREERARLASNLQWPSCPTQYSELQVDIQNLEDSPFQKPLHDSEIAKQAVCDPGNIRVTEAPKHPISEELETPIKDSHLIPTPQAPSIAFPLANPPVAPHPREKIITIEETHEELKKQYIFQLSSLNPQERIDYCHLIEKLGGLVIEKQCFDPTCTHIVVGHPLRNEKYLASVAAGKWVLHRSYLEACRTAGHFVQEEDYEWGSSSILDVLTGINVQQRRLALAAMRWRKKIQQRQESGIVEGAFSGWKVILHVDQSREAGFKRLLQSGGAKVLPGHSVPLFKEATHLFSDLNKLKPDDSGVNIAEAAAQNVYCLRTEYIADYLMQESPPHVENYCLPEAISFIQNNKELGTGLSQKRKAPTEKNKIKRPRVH
inactive: nilotinib 0.013 | [1] -0.056 | dasatinib 0.003 | [2] 0.006 | [3] 0.02 | quisinostat -0.018 | tipifarnib 0.049 | [4] -0.002 | [5] 0.039 | [6] -0.007

TUBB2A (UniProt Q13885)
inactive: nilotinib -0.005 | [1] -0.002 | dasatinib -0.049 | [2] -0.02 | [3] -0.001 | quisinostat -0.035 | tipifarnib 0.009 | [4] 0.043 | [5] 0.003 | [6] 0.007

TSFM (UniProt P43897)
inactive: nilotinib -0.013 | [1] 0.021 | dasatinib -0.034 | [2] -0.028 | [3] 0.017 | quisinostat -0.016 | tipifarnib 0.002 | [4] 0.002 | [5] 0.037 | [6] -0.026

TRMT10A (UniProt Q8TBZ6)
inactive: nilotinib 0.008 | [1] -0.027 | dasatinib -0.07 | [2] 0.019 | [3] 0.013 | quisinostat -0.028 | tipifarnib 0.005 | [4] 0.01 | [5] 0.028 | [6] -0.01

TTI2 (UniProt Q6NXR4)
inactive: nilotinib 0.022 | [1] 0.029 | dasatinib -0.051 | [2] 0.044 | [3] 0.01 | quisinostat -0.009 | tipifarnib -0.018 | [4] -0.003 | [5] 0.049 | [6] -0.013

TTMP isoform 3 (UniProt Q5BVD1)
Sequence of UniProt Q5BVD1 (Q5BVD1 whole entry, looked up): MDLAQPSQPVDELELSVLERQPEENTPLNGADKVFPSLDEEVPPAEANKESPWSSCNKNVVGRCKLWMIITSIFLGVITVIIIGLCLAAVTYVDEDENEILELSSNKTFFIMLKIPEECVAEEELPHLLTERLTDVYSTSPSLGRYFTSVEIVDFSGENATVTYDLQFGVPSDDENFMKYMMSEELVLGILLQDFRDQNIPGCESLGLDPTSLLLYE
inactive: nilotinib 0.118 | [1] -0.023 | dasatinib -0.079 | [2] -0.022 | [3] -0.046 | quisinostat -0.475 | tipifarnib -0.089 | [4] 0.048 | [5] 0.116 | [6] -0.113

UBE3B (UniProt Q7Z3V4)
Sequence of UniProt Q7Z3V4 (Q7Z3V4 whole entry, looked up): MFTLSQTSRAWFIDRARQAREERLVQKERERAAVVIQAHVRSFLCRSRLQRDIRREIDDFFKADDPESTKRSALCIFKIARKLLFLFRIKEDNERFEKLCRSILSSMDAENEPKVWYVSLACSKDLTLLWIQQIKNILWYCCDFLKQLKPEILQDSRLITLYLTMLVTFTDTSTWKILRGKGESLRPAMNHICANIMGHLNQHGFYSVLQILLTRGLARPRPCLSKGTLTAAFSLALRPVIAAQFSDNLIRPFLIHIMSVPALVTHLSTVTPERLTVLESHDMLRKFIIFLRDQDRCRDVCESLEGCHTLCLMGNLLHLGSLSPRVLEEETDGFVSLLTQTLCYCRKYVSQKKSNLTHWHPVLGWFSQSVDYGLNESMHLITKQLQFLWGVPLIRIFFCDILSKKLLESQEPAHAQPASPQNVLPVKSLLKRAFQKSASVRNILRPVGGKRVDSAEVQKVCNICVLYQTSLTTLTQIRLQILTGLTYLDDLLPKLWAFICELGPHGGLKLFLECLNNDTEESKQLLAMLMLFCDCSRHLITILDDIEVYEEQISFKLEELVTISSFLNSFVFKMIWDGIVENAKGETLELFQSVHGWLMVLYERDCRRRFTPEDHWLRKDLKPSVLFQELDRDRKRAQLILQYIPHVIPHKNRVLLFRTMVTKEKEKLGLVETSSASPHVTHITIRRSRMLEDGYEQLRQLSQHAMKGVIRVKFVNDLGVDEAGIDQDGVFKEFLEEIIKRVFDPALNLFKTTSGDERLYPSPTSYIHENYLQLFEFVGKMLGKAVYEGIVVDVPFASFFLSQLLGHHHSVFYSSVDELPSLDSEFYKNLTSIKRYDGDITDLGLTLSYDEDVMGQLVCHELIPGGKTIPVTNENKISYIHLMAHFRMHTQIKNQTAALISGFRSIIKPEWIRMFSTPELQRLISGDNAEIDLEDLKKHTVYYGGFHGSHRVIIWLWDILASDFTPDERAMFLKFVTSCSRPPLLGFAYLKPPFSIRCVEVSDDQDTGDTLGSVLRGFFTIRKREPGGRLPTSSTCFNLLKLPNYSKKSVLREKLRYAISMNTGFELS
inactive: nilotinib 0.041 | [1] -0.006 | dasatinib 0.055 | [2] -0.011 | [3] 0.053 | quisinostat -0.077 | tipifarnib -0.102 | [4] 0.041 | [5] 0.14 | [6] -0.026

TDRD3 isoform 3 (UniProt Q9H7E2)
inactive: nilotinib 0.261 | [1] -0.04 | dasatinib 0.033 | [2] 0.17 | [3] 0.01 | quisinostat -0.023 | tipifarnib -0.152 | [4] 0.042 | [5] 0.014 | [6] 0.064

TBRG4 (UniProt Q969Z0)
Sequence of UniProt Q969Z0 (Q969Z0 whole entry, looked up): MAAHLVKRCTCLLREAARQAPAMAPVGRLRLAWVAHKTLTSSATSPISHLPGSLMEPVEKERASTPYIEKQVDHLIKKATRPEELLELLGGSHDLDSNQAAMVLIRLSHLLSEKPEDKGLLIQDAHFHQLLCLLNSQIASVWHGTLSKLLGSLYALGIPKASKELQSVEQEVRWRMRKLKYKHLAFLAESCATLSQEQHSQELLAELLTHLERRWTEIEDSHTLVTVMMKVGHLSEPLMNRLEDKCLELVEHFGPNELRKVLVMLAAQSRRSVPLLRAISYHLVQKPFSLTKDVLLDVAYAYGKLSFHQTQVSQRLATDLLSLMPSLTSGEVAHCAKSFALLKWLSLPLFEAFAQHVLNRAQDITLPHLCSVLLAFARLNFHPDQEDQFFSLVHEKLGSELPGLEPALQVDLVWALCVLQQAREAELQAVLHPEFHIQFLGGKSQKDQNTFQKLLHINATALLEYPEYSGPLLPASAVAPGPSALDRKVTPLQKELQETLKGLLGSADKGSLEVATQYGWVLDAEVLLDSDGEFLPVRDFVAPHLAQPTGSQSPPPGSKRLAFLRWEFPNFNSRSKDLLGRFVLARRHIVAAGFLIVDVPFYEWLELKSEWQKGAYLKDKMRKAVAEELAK
inactive: nilotinib -0.016 | [1] -0.03 | dasatinib -0.035 | [2] 0.007 | [3] 0.059 | quisinostat 0.004 | tipifarnib -0.006 | [4] 0.038 | [5] 0.022 | [6] 0.019

TRAF7 (UniProt Q6Q0C0)
Sequence of UniProt Q6Q0C0 (Q6Q0C0 whole entry, looked up): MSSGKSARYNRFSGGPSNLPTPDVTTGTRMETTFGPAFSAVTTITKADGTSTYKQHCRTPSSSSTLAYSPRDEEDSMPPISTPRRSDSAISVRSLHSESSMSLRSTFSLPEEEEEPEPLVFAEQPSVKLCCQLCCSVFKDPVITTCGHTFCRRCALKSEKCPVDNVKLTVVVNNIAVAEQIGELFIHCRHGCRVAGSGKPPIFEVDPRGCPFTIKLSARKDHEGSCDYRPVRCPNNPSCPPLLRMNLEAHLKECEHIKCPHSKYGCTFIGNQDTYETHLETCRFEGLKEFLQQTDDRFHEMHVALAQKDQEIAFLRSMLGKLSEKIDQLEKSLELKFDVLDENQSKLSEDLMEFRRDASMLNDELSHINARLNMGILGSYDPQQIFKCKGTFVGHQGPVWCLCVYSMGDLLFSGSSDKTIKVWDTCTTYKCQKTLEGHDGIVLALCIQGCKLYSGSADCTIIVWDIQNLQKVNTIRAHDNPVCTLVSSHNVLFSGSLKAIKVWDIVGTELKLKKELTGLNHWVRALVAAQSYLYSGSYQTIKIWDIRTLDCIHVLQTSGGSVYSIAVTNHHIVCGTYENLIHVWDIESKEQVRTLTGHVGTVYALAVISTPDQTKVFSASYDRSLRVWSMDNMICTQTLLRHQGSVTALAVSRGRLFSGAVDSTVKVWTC
inactive: nilotinib 0.16 | [1] 0.027 | dasatinib -0.005 | [2] 0.154 | [3] 0.163 | quisinostat -0.035 | tipifarnib -0.1 | [4] -0.033

TUBB6 (UniProt Q9BUF5)
inactive: nilotinib -0.002 | [1] -0.023 | dasatinib -0.031 | [2] 0.006 | [3] -0.006 | quisinostat -0.028 | tipifarnib 0.021 | [4] 0.022 | [5] -0.001 | [6] 0.004

UBR3 isoform 4 (UniProt Q6ZT12)
inactive: nilotinib 0.003 | [1] -0.033 | dasatinib -0.026 | [2] -0.005 | [3] 0.014 | quisinostat -0.069 | tipifarnib -0.009 | [4] 0.036 | [5] -0.032 | [6] -0.039

TCF4 (UniProt P15884)
inactive: nilotinib -0.004 | [1] -0.139 | dasatinib 0.077 | [2] -0.057 | [3] 0.01 | quisinostat 0.161 | tipifarnib -0.147 | [4] 0.064 | [5] 0.016

TUBE1 (UniProt Q9UJT0)
inactive: nilotinib 0.036 | [1] -0.051 | dasatinib 0.017 | [2] -0.046 | [3] -0.028 | quisinostat -0.037 | tipifarnib 0.029 | [4] 0.064 | [5] 0.007 | [6] 0.025

TPM4 (UniProt P67936)
Sequence of UniProt P67936 (P67936 whole entry, looked up): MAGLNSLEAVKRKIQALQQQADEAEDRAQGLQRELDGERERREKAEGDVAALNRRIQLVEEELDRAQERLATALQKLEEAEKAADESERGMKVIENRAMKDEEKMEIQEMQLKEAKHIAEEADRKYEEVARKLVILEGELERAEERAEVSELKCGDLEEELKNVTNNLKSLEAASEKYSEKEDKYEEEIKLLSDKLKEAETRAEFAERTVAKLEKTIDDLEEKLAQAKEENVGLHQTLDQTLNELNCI
inactive: nilotinib 0.028 | [1] -0.068 | dasatinib 0.058 | [2] -0.028 | [3] -0.01 | quisinostat 0 | tipifarnib -0.004 | [4] -0.054 | [5] 0.007 | [6] -0.029

TPP2 (UniProt P29144)
inactive: nilotinib 0.013 | [1] -0.005 | dasatinib -0.005 | [2] -0.02 | [3] 0.019 | quisinostat 0.01 | tipifarnib 0.006 | [4] 0.013 | [5] 0 | [6] 0.003

TUBB4B (UniProt P68371)
inactive: nilotinib 0.049 | [1] -0.05 | dasatinib -0.025 | [2] -0.034 | [3] -0.005 | quisinostat 0.033 | tipifarnib -0.001 | [4] 0.006 | [5] -0.019 | [6] 0.009

TEX30 (UniProt Q5JUR7)
inactive: nilotinib -0.036 | [1] 0.072 | dasatinib -0.109 | [2] 0.003 | [3] -0.004 | quisinostat 0.007 | tipifarnib 0 | [4] 0.046 | [5] -0.017 | [6] -0.052

TSPAN13 (UniProt O95857)
inactive: nilotinib -0.067 | [1] 0.02 | dasatinib -0.054 | [2] 0.121 | [3] -0.35 | quisinostat 0.034 | tipifarnib -0.032 | [4] -0.126 | [5] 0.035 | [6] 0.132

TTI1 (UniProt O43156)
inactive: nilotinib -0.007 | [1] 0.004 | dasatinib 0.005 | [2] 0.001 | [3] 0.016 | quisinostat -0.047 | tipifarnib -0.015 | [4] -0.003 | [5] 0.01 | [6] -0.001

TPP2 (UniProt Q5VZU9)
inactive: nilotinib 0.066 | [1] 0.035 | dasatinib -0.194 | [2] -0.015 | [3] 0.036 | quisinostat 0.084 | tipifarnib -0.001 | [4] 0.107 | [5] -0.006 | [6] -0.039

TTC5 (UniProt Q8N0Z6)
inactive: nilotinib 0.012 | [1] -0.064 | dasatinib 0 | [2] -0.016 | [3] 0.047 | quisinostat -0.084 | tipifarnib 0.01 | [4] 0 | [5] -0.007 | [6] 0.001

UBAP2L isoform 5 (UniProt Q14157)
inactive: nilotinib -0.141 | [1] 0.015 | dasatinib -0.035 | [2] 0.055 | [3] -0.058 | quisinostat 0.024 | tipifarnib -0.106 | [4] 0.048 | [5] 0.01 | [6] 0.02

TUBB4A (UniProt P04350)
inactive: nilotinib 0.027 | [1] -0.026 | dasatinib 0.003 | [2] -0.023 | [3] 0.067 | quisinostat -0.196 | tipifarnib 0.027 | [4] 0.085 | [5] 0.011 | [6] 0.023

TIMM44 (UniProt O43615)
inactive: nilotinib 0.082 | [1] -0.011 | dasatinib -0.087 | [2] 0.023 | [3] -0.028 | quisinostat 0.003 | tipifarnib -0.108 | [4] -0.058 | [5] 0 | [6] -0.031

TCP11L1 (UniProt Q9NUJ3)
inactive: nilotinib 0.062 | [1] -0.114 | dasatinib -0.034 | [2] -0.035 | [3] 0.01 | quisinostat -0.055 | tipifarnib -0.003 | [4] 0.051 | [5] -0.022 | [6] 0.028

UBE4A isoform 2 (UniProt Q14139)
inactive: nilotinib 0.023 | [1] -0.009 | dasatinib -0.075 | [2] -0.022 | [3] 0.026 | quisinostat -0.018 | tipifarnib -0.003 | [4] 0.054 | [5] 0.002 | [6] 0.017

THEMIS2 (UniProt Q5TEJ8)
inactive: nilotinib -0.096 | [1] 0.06 | dasatinib -0.092 | [2] -0.144 | [3] 0.059 | quisinostat 0.03 | tipifarnib -0.039 | [4] 0.051 | [5] 0.095 | [6] 0.019
